Measured potencies and affinities stand elsewhere.
tested on: Cryptococcus neoformans; details: Concentration 32 ug.mL-1; ASSAY_TEST Inhibition of Fungal Growth; detection method Resazurin; Absorption (OD600-OD570); plate type 384well; NBS; CORNING #3640

SMILES | Inhibition [%]
Cc1c(Cl)cccc1-n1ccn2c(=O)n(Cc3ccccc3Cl)nc2c1=O | -12.25
CCc1nnc2ccc(S(=O)(=O)N(Cc3cccc(F)c3)c3ccc(OC)cc3)cn12 | -10.67
COc1cccc(CNC(=O)CSc2nnc3c4cc(-c5ccc(C)cc5)nn4ccn23)c1 | -12.58
CCC(C)NC(=O)c1ccc2c(=O)n(CCC(C)C)c3nn(CC#N)c(=O)n3c2c1 (stereo not given) | -22.02
Cc1nnc2c(S(=O)(=O)N(Cc3ccccc3F)c3ccc(C(C)C)cc3)cccn12 | -4.75
COc1ccc(CNC(=O)CCc2nnc3c(N4CCCCC4)nc4ccccc4n23)cc1OC | -22.66
COc1ccc(Cl)cc1NC(=O)Cn1nc2c3cc(-c4ccc(C)cc4)nn3ccn2c1=O | -9.24
Cc1ccc(Oc2nccn3c(=O)n(CC(=O)Nc4ccc(Br)cc4)nc23)cc1 | -16.67
CCc1nnc2c(S(=O)(=O)N(Cc3cccc(OC)c3)c3ccccc3)cccn12 | -9.71
O=C(Cn1nc2ccc(Sc3ccccc3)nn2c1=O)Nc1ccc(Cl)cc1 | -7.55
Cc1ccc(C)c(-c2cc3c4nnc(SCC(=O)Nc5cccc(Br)c5)n4ccn3n2)c1 | -19.95
COc1ccc(CN(c2ccc(F)cc2)S(=O)(=O)c2cccn3cnnc23)cc1F | -9.79
Cc1ccc(NC(=O)Cn2nc3ccc(SC(C)(C)C)nn3c2=O)cc1Cl | -28.11
COc1ccc(NC(=O)Cn2nc3c(N4CCOCC4)nccn3c2=O)cc1Cl | -7.27
COc1cccc(CN(c2ccc(C)c(F)c2)S(=O)(=O)c2ccc3nncn3c2)c1 | -8.8
Cc1cc2nn(CC(=O)NCc3ccco3)c(=O)n2c(Nc2ccc(C)c(F)c2)n1 | -7.03
O=C(CSc1nnc2c(=O)n(-c3ccccc3)ccn12)Nc1ccc2c(c1)OCCO2 | -23.79
CC(C)c1ccc(N(Cc2ccccc2)S(=O)(=O)c2cccn3cnnc23)cc1 | -11.77
Cc1cccc(CSc2nnc3c(=O)n(-c4ccc(Br)cc4)ccn23)c1 | -6.53
Cc1ccc(Cn2nc3c(=O)n(-c4cccc(Cl)c4C)ccn3c2=O)cc1 | -17.53

SMILES | Inhibition [%]
COc1cccc(Sc2nc3ccccc3n3c(=O)n(CC(=O)Nc4cccc(C#N)c4)nc23)c1 | -21.13
COc1ccc(NC(=O)Cn2nc3c(Oc4cccc(F)c4)nccn3c2=O)cc1 | -6.95
Cc1ccc(-c2ccc3nn(CC(=O)NC4CCCCC4)c(=O)n3n2)cc1C | -9.98
COc1ccc(NC(=O)Cn2nc3ccc(-c4ccc(Cl)cc4)nn3c2=O)cc1 | -12.45
O=c1n(Cc2ccccc2F)nc2ccc(S(=O)(=O)N3CCCCCC3)cn12 | -9.24
Cc1ccc(-c2ccc3nn(CC(=O)Nc4ccc(Br)cc4)c(=O)n3n2)cc1C | -18.48
CCc1nnc2c(S(=O)(=O)N(Cc3ccc(F)cc3)c3cccc(Cl)c3)cccn12 | -7.67
Cc1cc2nn(CC(=O)Nc3cccc(C)c3C)c(=O)n2c(Nc2ccc(C)c(F)c2)n1 | -5.98
Cc1ccc(NC(=O)Cn2nc3cc(C)nc(Nc4ccc(F)c(C)c4)n3c2=O)cc1 | -5.79
COc1ccccc1NC(=O)Cn1nc2n(CCCOC(C)C)c(=O)c3ccccc3n2c1=O | -35.55
Cc1ccc(-c2cc3c4nn(CC(=O)Nc5ccc6c(c5)OCO6)c(=O)n4ccn3n2)cc1C | -8.66
Cc1cccc(NC(=O)c2ccc3nnc(SCC(=O)Nc4ccc(Br)cc4)n3c2)c1 | -6.93
CC(C)NC(=O)CCn1c(=O)c2cc(Cl)ccc2n2c(=O)n(CC#N)nc12 | -24.01
CC(C)NC(=O)Cn1nc2nc(Nc3ccc(F)cc3)ccn2c1=O | -10.27
COc1ccc(-c2cc3c4nnc(SCC(=O)Nc5cc(Cl)ccc5C)n4ccn3n2)cc1 | -34.55
CCOc1ccccc1CNC(=O)CCc1nnc2ccc(-c3ccccc3)nn12 | -22.57
CCCCn1c(=O)c2sccc2n2c(CCC(=O)NCCC34CC5CC(CC(C5)C3)C4)nnc12 | -18.41
COc1cc(OC)c(NC(=O)Cn2nc3c(N4CCOCC4)nccn3c2=O)cc1Cl | -8.41
O=c1n(Cc2ccc3c(c2)OCO3)nc2c(S(=O)(=O)N3CCCC3)cccn12 | -5.87
COc1ccc(NC(=O)Cn2nc3c(Sc4ccccc4)nccn3c2=O)c(OC)c1 | -16.55

Source: ChEMBL document CHEMBL4513146, “CO-ADD screening of Karazin Kharkiv National University (Ukraine) compounds”
